Each structure is given as a SMILES string. Active and inactive are the calls of the source. Unless noted, the rule behind the calls is not given here.

Assay [1] can be described thus: A549 cell viability effects, profiling panel, calcein-AM fluorescence, 48 h, basal (AID 1162). Note: test concentration not given here. Conditions: higher = more signal.
Assay [2] in a line: adipocyte viability effects, profiling panel, cell-based, 3T3-L1 adipocytes, calcein-AM fluorescence, 48 h, basal (AID 1163). Note: test concentration not given here. Conditions: 3T3-L1 adipocytes viability, higher = more signal.
Assay [3] in a line: HepG2 cell viability effects, profiling panel, calcein-AM fluorescence, 48 h, basal (AID 1164). Note: test concentration not given here. Conditions: higher = more signal.
Assay [4] can be described thus: MM1S cell viability effects, profiling panel, calcein-AM fluorescence, 48 h, basal (AID 1165).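 Note: viability of MM1S multiple myeloma cells under basal unstimulated conditions; test concentration not given here.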 Conditions: higher = more signal.
Assay [5] can be described thus: basal RPMI8226 viability, no added stimulus, profiling panel, cell-based, calcein-AM fluorescence, 48 h, PK04 Diversity Set (AID 1166).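 Note: cells grown under basal conditions without added stimulus; test concentration not given here.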 Conditions: RPMI8226 myeloma viability, higher = more signal.
The nature of assay [6]: basal HepG2 mitochondrial membrane potential changes, profiling panel, cell-based, JC-1 fluorescence, 24 h, 100 nL compound (AID 1167). Note: test concentration not given here. Conditions: higher = more signal.
Assay [7] is described as follows: basal 3T3-L1 adipocyte mitochondrial potential changes, profiling panel, cell-based, JC-1 fluorescence, 3T3-L1 adipocytes, 24 h, 100 nL compound (AID 1168). Note: test concentration not given here. Conditions: JC-1 mitochondrial fluorescence, higher = more signal, called active from +8 up or from −8 down.
Assay [8] can be described thus: basal RPMI8226 mitochondrial membrane potential changes, profiling panel, cell-based, JC-1 fluorescence, 24 h, 100 nL compound (AID 1169). Note: test concentration not given here. Conditions: RPMI8226 myeloma, JC-1 mitochondrial potential fluorescence, higher = more signal.
Assay [9] can be described thus: basal MM1S mitochondrial membrane potential changes, profiling panel, cell-based, JC-1 fluorescence, 24 h, 100 nL compound (AID 1170). Note: test concentration not given here. Conditions: higher = more signal.
The nature of assay [10]: A549 lung cancer cell viability effects, profiling panel, resazurin fluorescence, 24 h, PK04 Diversity Set (AID 1171). Note: test concentration not given here. Conditions: higher = more signal, called active from +8 up or from −8 down. Background: Alamar Blue is a resazurin reagent that responds to reducing activity.
Assay [11] in a line: HepG2 liver cancer cell viability effects, profiling panel, resazurin fluorescence, 24 h, PK04 Diversity Set (AID 1172). Note: test concentration not given here. Conditions: higher = more signal.
A short description of assay [12]: basal S. cerevisiae growth modulation, no modifier, primary screen, OD600, strain BY4716, 24 h, basal condition (AID 1173). Conditions: OD600, 24 h, higher = more signal, called active from +8 up or from −8 down.
Assay [13] in a line: MM1S myeloma cell viability, profiling panel, resazurin fluorescence, basal, 24 h, PK04 Diversity Set (AID 1174). Note: test concentration not given here. Conditions: higher = more signal, called active from +8 up or from −8 down.
Assay [14] deals with Dihydroorotate dehydrogenase (quinone), mitochondrial (Plasmodium falciparum (isolate 3D7)) (UniProt Q08210). The assay can be described thus: PfDHODH enzyme inhibitors, primary screen, biochemical, C-terminal His tag, absorbance 600 nm (AID 1175).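 Note: recombinant parasite enzyme with a five histidine tag at its C terminus; test concentration not given here.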 Conditions: DCIP absorbance 600 nm, higher = more signal, called active from +8 up or from −8 down.
Sequence of Dihydroorotate dehydrogenase (quinone), mitochondrial (Plasmodium falciparum (isolate 3D7)) (Q08210 whole entry, looked up): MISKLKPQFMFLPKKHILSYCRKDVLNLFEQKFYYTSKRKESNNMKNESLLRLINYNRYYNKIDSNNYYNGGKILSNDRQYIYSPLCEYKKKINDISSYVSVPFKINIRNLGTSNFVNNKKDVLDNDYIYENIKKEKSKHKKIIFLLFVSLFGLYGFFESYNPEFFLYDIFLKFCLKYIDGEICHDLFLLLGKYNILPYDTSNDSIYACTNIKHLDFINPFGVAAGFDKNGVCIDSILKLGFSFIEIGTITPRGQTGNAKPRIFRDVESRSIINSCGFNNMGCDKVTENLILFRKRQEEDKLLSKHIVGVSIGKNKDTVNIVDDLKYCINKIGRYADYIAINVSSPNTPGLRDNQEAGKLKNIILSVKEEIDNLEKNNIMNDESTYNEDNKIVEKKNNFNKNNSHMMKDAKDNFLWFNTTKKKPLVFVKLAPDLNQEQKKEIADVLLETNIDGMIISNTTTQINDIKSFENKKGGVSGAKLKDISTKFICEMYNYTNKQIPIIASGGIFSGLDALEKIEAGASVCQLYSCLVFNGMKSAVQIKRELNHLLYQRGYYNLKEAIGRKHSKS
A short description of assay [15]: P. aeruginosa biofilm formation inhibitors, primary screen, strain PAO1, LB-PBS medium, absorbance 600 nm (AID 1176). Note: test concentration not given here. Conditions: P. aeruginosa PAO1 growth/biofilm, A600, 12 h; higher = more signal.
Assay [16] is described as follows: S. cerevisiae RM11-1a growth modifiers, primary screen, strain RM11-1a, OD600, basal, 24 h (AID 1177).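 Note: cultures grown under basal conditions with no added stressor; test concentration not given here.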 Conditions: OD600, 24 h, higher = more signal, called active from +8 up or from −8 down.
Assay [17] is described as follows: E. coli acrAB mutant growth effects, primary screen, E. coli filamentation inducers, strain DRC39, OD650, 24 h (AID 1178).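 Note: growth measured as culture turbidity by optical density at 650 nm; test concentration not given here.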 Conditions: higher = more signal, called active from +8 up or from −8 down.
The nature of assay [18]: E. coli acrAB mutant growth effects, primary screen, E. coli filamentation inducers, strain DRC39, OD650, 48 h (AID 1179).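 Note: screen aims at cell division blockers that make cells filament.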 Conditions: E. coli DRC39 delta-acrAB growth, higher = more signal, called active from +8 up or from −8 down.
Assay [19] is described as follows: RPMI8226 myeloma cell viability, profiling panel, resazurin fluorescence, basal, 24 h, PK04 Diversity Set (AID 1180).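 Note: RPMI8826 multiple myeloma cell line at 5000 cells per well; test concentration not given here.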 Conditions: higher = more signal.
Assay [20] concerns the target E3 ubiquitin-protein ligase XIAP (Homo sapiens) (UniProt P98170). The assay can be described thus: XIAP binders, primary screen, biophysical, small-molecule microarray, fluorescence 635 nm (AID 1181).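 Note: score merges 667 nm emission and signal to noise over triplicate slides.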 Conditions: small-molecule microarray binding, higher = more signal.

Sequence of E3 ubiquitin-protein ligase XIAP (Homo sapiens) (P98170 whole entry, looked up): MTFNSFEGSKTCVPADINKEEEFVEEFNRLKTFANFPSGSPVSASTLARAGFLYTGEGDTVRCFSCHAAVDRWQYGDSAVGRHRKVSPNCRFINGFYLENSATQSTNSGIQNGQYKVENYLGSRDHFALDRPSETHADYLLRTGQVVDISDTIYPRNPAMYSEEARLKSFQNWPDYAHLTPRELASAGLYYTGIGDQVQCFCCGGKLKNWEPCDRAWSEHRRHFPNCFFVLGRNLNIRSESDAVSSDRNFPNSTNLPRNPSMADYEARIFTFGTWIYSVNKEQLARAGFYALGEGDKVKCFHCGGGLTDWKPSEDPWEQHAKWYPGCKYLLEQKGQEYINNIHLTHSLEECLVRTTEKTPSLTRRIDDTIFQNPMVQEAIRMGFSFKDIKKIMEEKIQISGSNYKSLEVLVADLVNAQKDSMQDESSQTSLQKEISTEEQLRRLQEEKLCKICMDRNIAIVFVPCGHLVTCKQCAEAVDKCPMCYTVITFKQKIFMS

Take `COc1ccccc1CN1C(=O)c2ccccc2[C@@H](C(=O)NC2CC2)[C@@H]1c1ccc(CO)cc1`: the z-score is 1.44 in assay [1]; -0.348 in assay [2]; 1.26 in assay [3]; 0.467 in [4]; -0.376 in assay [5]; 2.33 in [6]. In addition, the z-score in [7] was 0.171 (inactive); in assay [8], 0.371; in [9], -0.0698; in assay [10], 0.469 (inactive); in assay [11] it was 0.103; in [12], -0.561 (inactive). The z-score was 0.84 (inactive) in [13]; -0.342 (inactive) in assay [15]; 0.184 (inactive) in [16]; 0.421 (inactive) in assay [17]; 0.119 (inactive) in assay [18]; 0.407 in assay [19]. Moreover, the composite z-score in [14] was -0.245 (inactive); in assay [20], -0.0085.
Take `COC(=O)[C@@]1(CCS(=O)(=O)c2ccccc2)N=C(c2ccc(OCCCO)cc2)O[C@H]1c1ccccc1CN=[N+]=[N-]`: the z-score is -1.33 in assay [1]; -0.688 in [2]; -1.12 in assay [3]; -1.92 in [4]; -2.59 in [5]; -1.13 in [6]. In addition, the z-score in assay [7] was 0.877 (inactive); in assay [8] it was -1.22; in assay [9], -1.56; in assay [10], -2.08 (inactive); in assay [11], -0.882; in [12], 1.38 (inactive). The z-score in [13] was -3.13 (inactive); in [15] it was 0.92 (inactive); in [16] it was 0.642 (inactive); in assay [17] it was 0.163 (inactive); in assay [18], -0.154 (inactive); in assay [19] it was -2.55. In addition, the figures for the composite z-score in assay [14] and in assay [20] were 0.484 (inactive) and 0.316, respectively.
For `O=C(NCCN1CCOCC1)[C@@H]1c2ccccc2C(=O)N(C2CCCCC2)[C@H]1c1ccc(CO)cc1`, the z-score in assay [1] is 1.37; in assay [2], 1.19; in assay [3], 2.16; in assay [4], -0.165; in [5] it was -1.03; in assay [6], 3.08. The z-score in assay [7] was -0.0789 (inactive); in [8], 0.0842; in assay [9], 0.146; in assay [10], 1.17 (inactive); in assay [11], -0.0383; in assay [12], 0.211 (inactive). Moreover, the z-score was 0.528 (inactive) in assay [13]; -0.177 (inactive) in [15]; 0.0492 (inactive) in [16]; -0.424 (inactive) in assay [17]; -0.783 (inactive) in [18]; 0.872 in assay [19]. The composite z-score in assay [14] was -0.146 (inactive); in [20] it was -0.165.
Consider `O=C1OCCC/C=C\[C@H]2OC34C=CCN(Cc5ccccc5)C(=O)[C@H]3N(CCCO)C(=O)[C@@H]4C12` (stereo not given in full), for which the z-score in [1] was -0.0592; in assay [2] it was -0.0687; in assay [3], 0.556; in assay [4], 1.58; in [5], 0.438; in assay [6], 0.315. The z-score is 0.478 (inactive) in assay [7]; 0.0319 in assay [8]; 1.44 in [9]; 0.0483 (inactive) in assay [10]; -0.203 in [11]; 1.29 (inactive) in [12]. Further, the z-score in assay [13] is 0.794 (inactive); in [15], -1.16 (inactive); in assay [16], 1.29 (inactive); in assay [17], 0.625 (inactive); in [18], 0.59 (inactive); in [19], 1.35. Moreover, the composite z-score was 0.905 (inactive) in assay [14] and -0.0876 in [20].
For the compound `C=CCOC(=O)[C@H]1[C@@H]2C(=O)O[C@@H](c3ccccc3)[C@@H](c3ccccc3)N2[C@@H](c2ccc(OCCOC(=O)[C@H]3C[C@H]4C(=O)N[C@@H](CCCCN(C)C)C(=O)N4[C@H]3c3ccc(O)cc3)cc2)[C@]12C(=O)Nc1ccc(I)cc12`, the z-score in assay [1] is -0.041; in [2], -0.032; in [3], -0.959; in [4], -0.203; in assay [5] it was 0.427; in assay [6], 0.75. The z-score is -0.623 (inactive) in assay [7]; 0.742 in assay [8]; 0.192 in [9]; -0.708 (inactive) in assay [10]; 0.0141 in [11]; -0.526 (inactive) in assay [12]. Further, the z-score was -0.934 (inactive) in assay [13]; 0.739 (inactive) in [15]; -0.0228 (inactive) in [16]; -0.624 (inactive) in assay [17]; -1.24 (inactive) in assay [18]; -0.973 in assay [19]. For the same compound, the composite z-score in [14] was 0.341 (inactive); in assay [20], -0.0819.
For `O=C(N1CCCCC1)[C@]1(Cc2ccccc2)N=C(c2ccc(OCCCO)cc2)O[C@@H]1c1ccccc1`, the z-score was -1.69 in assay [1]; 1.16 in assay [2]; -2.04 in assay [3]; -3.35 in assay [4]; -4.43 in assay [5]; -1.06 in [6]. Besides, the z-score in assay [7] was -0.515 (inactive); in assay [8], -1.26; in [9], -2.03; in [10], 0.528 (inactive); in [11] it was 0.0053; in assay [12], -1.88 (inactive). Further, the z-score was -2.94 (inactive) in assay [13]; 0.208 (inactive) in [15]; 1.02 (inactive) in assay [16]; 0.137 (inactive) in [17]; -0.829 (inactive) in assay [18]; -3.93 in assay [19]. The composite z-score in assay [14] was -0.0047 (inactive); in assay [20] it was 0.205.
As to `CCCC[C@@H]1C[C@H]1[C@@H](NC(=O)c1cccs1)c1ccc(-c2ccccc2)cc1`, the z-score in assay [1] is -0.997; in [2], -0.537; in assay [3], -0.0352; in assay [4], -0.802; in assay [5], -0.38; in assay [6], 0.565. In addition, the z-score in assay [7] is -1.56 (inactive); in assay [8], -0.233; in assay [9], -0.815; in assay [10], 1.71 (inactive); in [11] it was 1.13; in assay [12] it was 0.748 (inactive). Moreover, the z-score was 0.921 (inactive) in assay [13]; 1.03 (inactive) in assay [15]; 0.822 (inactive) in assay [16]; -0.409 (inactive) in assay [17]; -0.384 (inactive) in assay [18]; 0.661 in assay [19]. The results for the composite z-score in [14] and in assay [20] were -1.02 (inactive) and 0.416, respectively.
As to `COCCOC(=O)N1C(=O)[C@@]2(c3cc(C#CCNC(N)=O)ccc31)[C@H](C(=O)Nc1nc3ccccc3s1)[C@H]1C(=O)O[C@H](c3ccccc3)[C@H](c3ccccc3)N1[C@@H]2c1ccc(OCCO)cc1`, the z-score in assay [1] was -0.649; in assay [2] it was 1.2; in assay [3] it was -1.22; in assay [4] it was -2.58; in assay [5] it was -0.0496; in assay [6], -3.26. The z-score was 1 (inactive) in [7]; -0.692 in assay [8]; -1.53 in assay [9]; 0.385 (inactive) in assay [10]; 0.382 in [11]; 1.83 (inactive) in assay [12]. Besides, the z-score is 0.114 (inactive) in assay [13]; 2.41 (inactive) in assay [15]; 1.41 (inactive) in [16]; -0.27 (inactive) in assay [17]; -0.463 (inactive) in assay [18]; -0.397 in [19]. For the same compound, the composite z-score in [14] was -0.716 (inactive); in [20], 0.0402.
For the compound `CCCCCN1CC=CC23O[C@@H]4C=CCCOC(=O)C4[C@H]2C(=O)N(CCCCCO)[C@@H]3C1=O` (stereo not given in full), the z-score in [1] is 0.0264; in assay [2], -1.3; in assay [3] it was 0.542; in assay [4], 1.8; in assay [5], 1.74; in [6] it was 0.301. Also, the z-score in assay [7] was -0.0303 (inactive); in assay [8], 0.159; in assay [9], -0.849; in assay [10], 0.26 (inactive); in assay [11], 0.476; in [12], 0.388 (inactive). Further, the z-score is 0.66 (inactive) in assay [13]; -0.304 (inactive) in [15]; 0.467 (inactive) in assay [16]; 0.685 (inactive) in [17]; 0.67 (inactive) in assay [18]; 0.802 in [19]. Moreover, the figures for the composite z-score in [14] and in assay [20] were -0.185 (inactive) and 0.263, respectively.

Values taken from PubChem BioAssay.
